# Measurements reported in PubChem BioAssay.
# Columns and labels:
# [1] = test system: Human papillomavirus type 1a protein E7 (residues 44-93); test: HPV1a E7 fragment binders on microarrays, primary screen, biochemical, small-molecule microarray, residues 44-93, 635 nm fluorescence (AID 1108); settings: small-molecule microarray binding, fluorescence 635 nm; higher = more signal;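 note: E7 fragment applied at 1 µg/mL in TBST for 1 h at 4 C; score combines spot fluorescence with its signal to noise ratio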
# [2] = modulators of HCV replicon luciferase signal, primary screen, HCV replication inhibitor project, Huh7 cells, luciferase reporter (AID 1109); settings: 48 h, higher = more signal;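 note: huh7 hepatoma cells harbouring a luciferase neomycin HCV replicon reporter; luciferase luminescence as measure of HCV replicon replication; test concentration not given here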
# [3] = biological target: Left-right determination factor 2 (Homo sapiens) (UniProt O00292); test: LEFTY2 binders on small-molecule microarrays, primary screen, biochemical, small-molecule microarray, 635 nm fluorescence scan (AID 1110); settings: LEFTY2 binding, higher = more signal
# Chain of Left-right determination factor 2 (Homo sapiens) (O00292 whole entry, looked up): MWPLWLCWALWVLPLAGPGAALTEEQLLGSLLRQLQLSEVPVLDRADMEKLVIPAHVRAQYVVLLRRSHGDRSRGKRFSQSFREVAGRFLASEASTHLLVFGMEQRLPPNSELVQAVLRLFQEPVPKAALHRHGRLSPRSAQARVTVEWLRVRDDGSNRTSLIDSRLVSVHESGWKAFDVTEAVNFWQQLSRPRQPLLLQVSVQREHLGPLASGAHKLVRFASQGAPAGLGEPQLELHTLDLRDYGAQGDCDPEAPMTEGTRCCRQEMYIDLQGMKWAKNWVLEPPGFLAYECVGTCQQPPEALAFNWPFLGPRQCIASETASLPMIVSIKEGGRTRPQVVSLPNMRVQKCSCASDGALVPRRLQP
# [4] = biological target: Calmodulin-1 (Homo sapiens) (UniProt P0DP23); test: CALM1 binders on microarrays, EGTA buffer, profiling panel, biochemical, small-molecule microarray, Cy5-labelled CALM1 (AID 1111); settings: Cy5-CALM1 binding fluorescence, higher = more signal;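 note: labelled calmodulin applied in Tris saline Tween buffer holding calcium plus EGTA and DTT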
# [5] = biological target: Calmodulin-1 (Homo sapiens) (UniProt P0DP23); test: calcium-bound CALM1 binders on microarrays, profiling panel, artefact control for SMM control-protein annotation, biochemical, small-molecule microarray, Cy5-labelled CALM1, plus calcium (AID 1112); settings: Cy5-CALM1 binding fluorescence, higher = more signal;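 note: score merges spot fluorescence with signal to noise from triplicate slides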
# [6] = small-molecule microarray binders of probe aWnt5a, primary screen, biochemical, biotinylated probe, 635/667 nm fluorescence (AID 1113); settings: higher = more signal;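 note: score merges 667 nm fluorescence intensity with signal-to-noise per printed feature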
# [7] = small-molecule microarray binders of probe aShh, primary screen, biochemical, biotinylated probe, 635/667 nm fluorescence (AID 1114); settings: higher = more signal;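 note: probe is biotin-labelled aShh protein from a stem cell growth factor screen; measures binding of labelled protein to compounds printed on the slide; score merges feature fluorescence at 667 nm with signal-to-noise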
# [8] = small-molecule microarray binders of probe aNog, primary screen, biochemical, biotinylated probe, 635/667 nm fluorescence (AID 1115); settings: higher = more signal;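 note: probe is biotinylated aNog protein used at 0.15 µg/mL for 1 h at 4 C; z-score combines 667 nm fluorescence of each spot with its signal to noise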
# [9] = biological target: Torsin-1A-interacting protein 1 (Homo sapiens) (UniProt Q5JTV8); test: LAP1 binders from COS7 cell lysate, primary screen, small-molecule microarray, 635/667 nm fluorescence (AID 1116); settings: COS7-hLAP1 lysate binding, 635 nm fluorescence, higher = more signal
# Chain of Torsin-1A-interacting protein 1 (Homo sapiens) (Q5JTV8 whole entry, looked up): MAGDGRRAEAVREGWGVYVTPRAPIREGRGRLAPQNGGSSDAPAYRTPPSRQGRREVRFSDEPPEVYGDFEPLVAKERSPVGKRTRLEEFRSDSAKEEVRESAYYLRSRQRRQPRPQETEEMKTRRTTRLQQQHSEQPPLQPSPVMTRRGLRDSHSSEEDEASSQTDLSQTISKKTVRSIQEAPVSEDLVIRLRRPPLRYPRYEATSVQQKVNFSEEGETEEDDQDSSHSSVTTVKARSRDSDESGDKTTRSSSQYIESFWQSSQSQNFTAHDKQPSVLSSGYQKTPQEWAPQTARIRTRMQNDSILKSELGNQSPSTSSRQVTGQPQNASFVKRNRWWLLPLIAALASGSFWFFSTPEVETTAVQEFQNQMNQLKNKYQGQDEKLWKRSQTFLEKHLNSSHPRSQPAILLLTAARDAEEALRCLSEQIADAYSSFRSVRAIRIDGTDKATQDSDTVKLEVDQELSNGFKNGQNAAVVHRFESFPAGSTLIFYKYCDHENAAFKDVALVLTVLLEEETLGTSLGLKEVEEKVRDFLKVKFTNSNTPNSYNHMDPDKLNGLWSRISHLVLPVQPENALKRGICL
# [10] = biological target: Alpha-bungarotoxin (Bungarus multicinctus) (UniProt P60615); test: alpha-bungarotoxin binders on microarray, profiling panel, artefact control for SMM control protein annotation, biochemical, small-molecule microarray, Alexa647 label, 635/667 nm fluorescence (AID 1117); settings: alpha-BTX-A647 binding fluorescence, higher = more signal
# Chain of Alpha-bungarotoxin (Bungarus multicinctus) (P60615 whole entry, looked up): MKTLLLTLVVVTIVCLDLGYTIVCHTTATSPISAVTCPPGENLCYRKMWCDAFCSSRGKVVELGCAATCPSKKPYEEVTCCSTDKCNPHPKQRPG
SMILES,composite z-score [1],z-score [2],composite z-score [3],composite z-score [4],composite z-score [5],composite z-score [6],composite z-score [7],composite z-score [8],composite z-score [9],composite z-score [10]
CC(C)CON=C1C[C@@H](O)[C@@H](O)[C@@H]2[C@@H]3C(=O)N(C[C@@H]4CCCO4)C(=O)[C@@H]3CC[C@@H]12,0.267,0.444,0.0128,-0.333,0.0901,-0.173,-0.123,-0.103,-0.419,0.678
COCCNC(=O)OCC1CCCC2(CC(OC(=O)NCc3ccc4c(c3)OCO4)CC(CCC(=O)N[C@@H](C)C(=O)OC)O2)O1 (stereo not given in full),0.953,-1.26,0.65,0.332,-0.431,-0.0819,-0.0553,-0.0645,0.376,0.804
CC(C)=CCCC(C)=CCON=C1C[C@@H](O)[C@@H](O)[C@@H]2[C@@H]3C(=O)N(c4ccc(F)cc4F)C(=O)[C@@H]3CC[C@H]12,1.36,0.19,0.621,-0.0184,-0.778,-0.124,0.0668,-0.379,0.153,0.39
COC(=O)CC=C[C@@H](C)[C@@H](C=NO[C@H](C)c1cn([C@H](CO)Cc2ccccc2)nn1)OC,0.319,-1.3,1.1,-1.03,-1.24,-0.0179,-0.138,-0.191,0.427,0.608
COC(=O)[C@H](C)NC(=O)CCC1CC(OC(=O)NCc2ccc3c(c2)OCO3)CC2(CCCC(COC(=O)NCC3CCCCC3)O2)O1 (stereo not given in full),1.37,-1.48,0.764,0.369,-0.0553,0.0775,-0.138,0.656,0.173,0.54
CC(CCN1CCCc2nc(C)c(C)cc21)=NOC(C)CN1CCCCc2nc(C)c(C)cc21 (stereo not given),1.35,-1.66,0.984,0.341,-0.568,0.159,0.689,0.57,0.436,0.714
O=C1[C@H]2[C@H]3[C@H](O)[C@H](O)CC(=NOC[C@@H](O)COCc4ccco4)[C@@H]3CC[C@H]2C(=O)N1C[C@@H]1CCCO1,0.0714,0.557,1.11,-1.05,-1.73,-0.117,-0.0553,-0.218,0.3,-0.075
CO[C@@H]1COC(=O)[C@H](CCSC)NC(=O)CC=C[C@@H](C)COC(=O)[C@H](C)NC(=O)CC=C[C@H]1C,0.677,-0.62,1.19,-0.886,-1.04,-0.0179,-0.221,-0.0604,-0.185,-0.155
CCOC(=O)[C@H](CC(C)C)NC(=O)CCC1CC(OC(=O)NCCc2ccc(F)cc2)CC2(CCCC(COC(=O)NCC(c3ccccc3)c3ccccc3)O2)O1 (stereo not given in full),0.776,0.612,0.319,0.479,-0.476,-0.152,-0.214,-0.501,0.145,0.71
CCOC(=O)[C@H](CC(C)C)NC(=O)CCC1CC(OC(=O)NCc2cccc3ccccc23)CC2(CCCC(COC(=O)NCCc3ccc(Cl)cc3)O2)O1 (stereo not given in full),0.529,-0.707,0.486,0.0203,-0.117,-0.191,-0.473,-0.114,0.161,0.557
COC(=O)[C@H](C)NC(=O)CCC1CC(OC(=O)NCc2ccc3c(c2)OCO3)CC2(CCCC(COC(=O)NCC(c3ccccc3)c3ccccc3)O2)O1 (stereo not given in full),1.42,0.327,0.739,0.869,-0.663,-0.0037,-0.229,-0.11,0.587,1.04
C[C@@H]1CC[C@H]2C(=O)O[C@@H](Cc3ccccc3)CN2[C@H]1c1ccc(Br)cc1,0.712,0.166,0.276,0.134,0.216,-0.118,-0.221,-0.158,0.579,0.198
CCOC(=O)[C@H](Cc1ccccc1)NC(=O)CCC1CC(OC(=O)NCCc2ccc(F)cc2)CC2(CCCC(COC(=O)NCCCN3CCCC3=O)O2)O1 (stereo not given in full),1.35,-0.427,0.612,0.566,-0.043,-0.0222,0.149,0.0083,0.0166,0.261
C[C@@H](c1ccccc1)N1C(=O)[C@H]2[C@H]3[C@H](O)[C@H](O)CC(=NO[C@@H]4O[C@H](CO)[C@@H](O)[C@H](O)[C@H]4O)[C@H]3CC[C@H]2C1=O,0.668,-0.087,0.414,-0.222,-0.461,-0.196,0.147,-0.206,0.163,0.556
CC(=O)OC[C@H]1O[C@H](CC=NO[C@H](C)c2cn([C@H](CO)Cc3ccccc3)nn2)C=C[C@@H]1OC(C)=O,1.16,-0.355,0.852,0.081,-0.367,-0.0231,-0.0553,0.223,0.213,1.27
CO[C@H]1COC(=O)CC=C[C@H](C)[C@@H](OC)COC(=O)[C@@H](C)NC(=O)CC=C[C@@H]1C,-2.13,-1.42,0.962,-0.857,-1.55,-0.119,-0.367,-0.274,0.12,-0.352
COc1ccc(COC(=O)NN=C2C[C@@H](O)[C@@H](O)[C@@H]3[C@@H]4C(=O)N(c5cccc(Oc6ccccc6)c5)C(=O)[C@@H]4CC[C@@H]23)cc1,-0.203,-1.98,-0.0421,-0.338,0.0996,-0.0165,-0.117,-0.0641,0.326,0.487
COC(=O)[C@@H]1CC[C@H](C)[C@@H](c2ccc(C)cc2)N1C(=O)c1ccc(C=NOC[C@@H](C)[C@H](OCc2ccccc2)C(C)C)cc1,1.09,-0.989,0.583,-0.0027,-0.607,-0.0276,-0.0553,-0.302,1.27,1.25

SMILES,composite z-score [1],z-score [2],composite z-score [3],composite z-score [4],composite z-score [5],composite z-score [6],composite z-score [7],composite z-score [8],composite z-score [9],composite z-score [10]
COC(=O)CC=C[C@@H](C)[C@@H](C=NO[C@@H]1O[C@H](COC(C)=O)[C@@H](OC(C)=O)[C@H](OC(C)=O)[C@H]1OC(C)=O)NS(=O)(=O)c1ccc(C)cc1,-0.296,-0.594,0.599,-0.881,-1.69,-0.124,-0.221,-0.158,-0.441,-1
CC(C)=CCCC(C)=CCON=C1C[C@@H](O)[C@@H](O)[C@@H]2[C@@H]3C(=O)N(C(C)(C)C)C(=O)[C@@H]3CC[C@H]12,0.356,0.217,0.61,-0.327,-0.889,-0.118,-0.153,-0.0446,0.452,0.135
CCN1C(=O)[C@@H]2[C@H]3C(=CC[C@@H]2C1=O)C1(OCCCO1)[C@H]1O[C@H]1[C@H]3O,1.38,-4.67,0.352,0.669,-0.536,0.0293,-0.304,0.194,1.27,0.857
CCN1C(=O)[C@H]2[C@H]3[C@H](O)[C@H](O)CC(=NOCC(C)C)[C@@H]3CC[C@H]2C1=O,1.33,-0.0305,0.32,-0.39,-0.682,-0.096,-0.0709,-0.255,0.317,0.13
CCOC(=O)NN=C1C[C@@H](O)[C@@H](O)[C@@H]2[C@@H]3C(=O)N(Cc4ccccc4)C(=O)[C@@H]3CC[C@H]12,-0.0228,0.47,0.545,0.903,-0.677,-0.0529,-0.0626,-0.158,-0.273,0.405
CCOC(=O)[C@H](CC(C)C)NC(=O)CCC1CC(OC(=O)NCCc2ccc(F)cc2)CC2(CCCC(COC(=O)NCC3CCCCC3)O2)O1 (stereo not given in full),0.723,-1.11,0.351,0.255,-0.622,-0.19,-0.0362,-0.45,0.627,0.596
CCC(=O)[C@@]1(O)C(=O)N2C(=C3C(=O)OCC[C@@H]31)N(Cc1ccccc1)C(C)=C(C(=O)OC)[C@H]2c1ccccc1,0.403,0.0779,0.366,-0.368,-0.478,0.0108,-0.221,-0.369,0.478,-0.0321
O=C1C[C@@H](O)[C@@H](O)[C@@H]2[C@@H]3C(=O)N(C[C@@H]4CCCO4)C(=O)[C@@H]3CC[C@H]12,0.265,0.624,0.903,0.0222,-0.522,-0.0478,-0.0337,0.0309,0.224,0.384
O=C1C[C@@H](O)[C@@H](O)[C@@H]2[C@@H]3C(=O)N(Cc4ccccc4)C(=O)[C@@H]3CC[C@@H]12,0.467,-0.76,0.474,-0.0573,-0.761,-0.195,0.0684,-0.0784,0.442,0.101
COc1ccc(O[C@H]2C=C[C@@H](c3ccccc3)O[C@@H]2CON=C(C)CCN2CCc3nc(-c4ccccc4)c(-c4ccccc4)cc3C2)cc1,-0.797,-3.38,-0.417,0.387,-0.0427,-0.169,-0.123,-0.198,0.173,0.67
CO[C@@H]1C=CCC(=O)N2CCC[C@H]2C(=O)OC[C@@H](C)C(=O)OC[C@H]1C,-0.291,0.189,0.837,-0.759,-1.02,-0.0896,-0.0362,-0.246,-0.0837,-0.276
COc1cccc([C@@H]2Oc3ccc(OC)cc3C(=O)[C@H]2O)c1,0.0299,2.25,0.386,0.111,-0.397,-0.157,-0.0211,-0.519,-0.0655,1.11
CO[C@H]1COC(=O)CC=C[C@H](C)[C@@H](OC)COC(=O)[C@@H](C)COC(=O)CC=C[C@@H]1C,-0.544,-1.09,1.16,-2.12,-2.84,-0.1,-0.0769,-0.339,0.34,-1.47
Cc1ccc(S(=O)(=O)OC[C@H]2CN3[C@H](c4ccc(Br)cc4)[C@@H](C)CC[C@H]3C(=O)O2)cc1,0.226,-1.02,0.119,0.946,-0.265,-0.0462,0.0141,-0.12,0.0859,0.934
O=C1C[C@@H](O)[C@@H](O)[C@@H]2[C@@H]3C(=O)N(C[C@@H]4CCCO4)C(=O)[C@@H]3CC[C@@H]12,0.27,-0.321,0.723,0.187,-0.426,-0.0239,-0.106,-0.303,0.119,0.506
CCN1C(=O)[C@H]2[C@H]3[C@H](O)[C@H](O)CC(=NOC[C@H]4O[C@H](c5ccccc5)C=C[C@@H]4Oc4ccc(OC)cc4)[C@@H]3CC[C@H]2C1=O,0.783,-1.65,0.621,0.406,-0.332,-0.0045,0.318,0.364,0.447,1.05
COC(=O)CC=C[C@@H](C)[C@@H](C=NO[C@H](C)c1cn([C@@H]2COC[C@H]2O)nn1)NS(=O)(=O)c1ccc(C)cc1,-0.12,-0.483,0.722,-0.0535,-0.646,-0.144,-0.237,-0.246,0.0982,-0.361
